Rows were chosen to be rich in hits. Some 3.2% of all compounds tested hit in one or more screens of this group.
rCAG binder = binds r(CAG) RNA repeats. AID 651821. r(CAG) RNA repeat, TO-PRO-1 dye displacement fluorescence. inhibition, % at 3 µM. actives 1.3% (n = 370,000);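 active = inhibition above the plate cutoff, the mean of all test compounds on that plate plus 3 SD, cut at about 35% in these data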;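 note: 0% = DMSO alone and 100% = 100 µM mitoxantrone as full dye displacement; higher means more dye released from RNA so lower well fluorescence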
PG9 Ab binder = PG9 antibody binding by small molecule. TR-FRET gp120-PG9 antibody binding. inhibition, % at 6.7 µM. actives 0.43% (n = 360,000). AID 624416; in the data active = inhibition above about 8.5%
bovine MsrA act = activates bovine MsrA enzyme; purified bovine MsrA, absorbance read-out; AID 602163; actives 0.3% (n = 360,000); activation, % at 10.6 µM; in the data active = activation above about 7.5%;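 note: 0% = vehicle and 100% = reference activator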
MsrA inh = inhibits bovine methionine sulfoxide reductase A; inhibition, % at 15.5 µM; actives 0.75% (n = 360,000); purified bovine MsrA, absorbance read-out; AID 651718;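 note: 0% = vehicle wells with enzyme and 100% = reference inhibitor wells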
HGIII-sPLA2 inh = Inhibits HGIII-sPLA2 liposome hydrolysis, primary screen; QFRET BODIPY PC-A2 liposome hydrolysis, fluorescence; actives 0.56% (n = 370,000); inhibition, % at 12.2 µM;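 active = inhibition above mean plus 3 SD of compounds lying within the high and low control bounds, cut at about 19% in these data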;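 note: 0% = median of test compound wells and 100% = no enzyme DMSO wells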
Target sequence (Q9NZ20 whole entry, looked up): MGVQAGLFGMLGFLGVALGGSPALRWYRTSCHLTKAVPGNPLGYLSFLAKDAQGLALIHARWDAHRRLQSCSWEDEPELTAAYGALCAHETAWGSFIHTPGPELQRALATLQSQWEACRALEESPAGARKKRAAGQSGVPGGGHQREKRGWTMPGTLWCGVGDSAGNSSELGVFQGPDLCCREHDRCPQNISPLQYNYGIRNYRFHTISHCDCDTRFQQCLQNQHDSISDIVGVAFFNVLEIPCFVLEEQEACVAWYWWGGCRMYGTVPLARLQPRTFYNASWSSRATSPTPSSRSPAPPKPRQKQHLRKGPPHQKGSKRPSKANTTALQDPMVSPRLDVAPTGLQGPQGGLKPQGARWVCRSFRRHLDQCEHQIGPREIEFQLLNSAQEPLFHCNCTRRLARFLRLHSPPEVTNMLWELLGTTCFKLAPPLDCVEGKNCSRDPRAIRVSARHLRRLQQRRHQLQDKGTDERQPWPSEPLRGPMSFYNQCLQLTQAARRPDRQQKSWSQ
MsrA conf = confirmation of bovine MsrA inhibitors | shares compounds with MsrA inh | inhibition, % at 15.5 µM | actives 41% (n = 2,300) | purified bovine MsrA, absorbance read-out;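 note: coupled to thioredoxin reductase with NADPH and selenocystamine and DMSO as substrate; 0% = vehicle only and 100% = full effect of reference inhibitor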
* marks the source's active call; other numbers are inactive results; . = not tested or not shown. Cut-off read from the data, not from the text of the source, unless noted: active = inhibition above about 4.5%; inactive = the rest.

SMILES	rCAG binder	PG9 Ab binder	bovine MsrA act	MsrA inh	HGIII-sPLA2 inh	MsrA conf
O=C(COc1ccccc1[N+](=O)[O-])N(Cc1ccccc1)c1ccccn1	0	-1	-3	7.3*	6	2
O=C(/C=C/c1cccs1)Nc1ccc(S(=O)(=O)Nc2ncccn2)cc1	3	-1	-7	4.7*	0	4
NC(=O)Cc1nc(-c2ccc([N+](=O)[O-])cc2)cs1	-2	-1	-4	5.0*	-1	1
N#Cc1c(-c2ccccc2)[nH]c(=S)[nH]c1=O	1	1	6	5.0*	13	3
CC(C)=CC(=O)NCC1CCN(C(=O)C(=O)c2cc3ccccc3o2)CC1	3	0	.	1	0	.
CC1CCN(N=Nc2nc3c([nH]2)c(=O)n(C)c(=O)n3C)CC1	0	-3	1	7.8*	0	5.5*
Cc1ccc(S(=O)(=O)NCCNc2ccc([N+](=O)[O-])cc2C(F)(F)F)cc1	8	1	-3	29*	-25	21*
CC(Oc1ccc2ccc(=O)oc2c1)C(=O)NCC1CCC(C(=O)O)CC1 (centres undefined)	2	-1	-9	2	8	.
COc1cc(/C=N/NC(=O)c2cn(-c3cccc(C)n3)cn2)ccc1O	-7	-4	-6	4.7*	-1	4
Cc1ncc(CO)c(CNc2ccc(-c3nc4ccccc4[nH]3)cc2)c1O	0	-7	-6	6.4*	-2	5.2*
Cc1cc(C)c[n+](-c2[nH]c(=O)sc2/C=N/N=C(\[O-])c2cccnc2)c1	-2	-3	-10	5.6*	2	4
CCc1c(-c2cccc(Cl)c2)ncn1CCc1ccccc1OC	1	2	.	1	5	.
CCCCCCCCN1CCS(=O)(=O)N(Cc2ccc(OC)cc2)C(C(=O)OC)C1 (centres undefined)	2	.	.	.	-5	.
NC(=O)c1ccc(NC(=O)CSc2nnc(C3CCCCC3)n2N)cc1	1	-3	-5	0	-2	.
COc1ccc(C(=O)C2(C(=O)NCCO)CC(c3ccccn3)=NO2)cc1 (centres undefined)	0	.	.	.	4	.
Cn1ccsc1=NC(=O)c1cccc(C#N)c1	-6	-1	-3	5.5*	3	1
Cc1ccc(NC(=S)NNC(=S)Nc2cccc(C(F)(F)F)c2)cc1	16	1	-2	1	11	.
CN(C)c1ccc(/C=N/NC(=O)c2ccc3c(c2)OCO3)cc1	-1	-14	-5	6.9*	5	5.5*
CCN1C(=O)/C(=C\N(C(C)=O)c2ccccc2)OC1=S	-1	1	-5	6.7*	-1	5.0*
Cc1sc2nc(SCC(=O)OC(C)C)n(C)c(=O)c2c1C	-1	-1	-1	0	0	.
C=CCC12C=C(OC)C(=O)C(C1=O)C1c3ccccc3CC12 (centres undefined)	0	.	.	.	-4	.
CCC(=O)Nc1ccc2c(c1)C(=O)c1ccccc1C2=O	7	-1	0	0	5	.
COc1ccc(-c2csc(NC(=O)c3ccccc3OC)c2C(=O)O)cc1OC	22	-3	-2	1	0	.
COc1cc(/C=N/NC(=O)C(=O)Nc2ccccn2)ccc1O	-2	-2	-4	5.3*	15	5.0*
Cc1cc(C(=O)O)c2ccccc2n1	-2	2	-1	-1	1	.
SMILES	rCAG binder	PG9 Ab binder	bovine MsrA act	MsrA inh	HGIII-sPLA2 inh	MsrA conf
COc1ccc(/C=C2/SC(=S)N(CC(=O)O)C2=O)cc1OCc1ccc(Cl)cc1	29	0	-6	1	-23	.
COc1cc(/C=C2/C(=O)N(c3ccc([N+](=O)[O-])cc3)N=C2N2CCOCC2)ccc1O	5	-1	-3	4.7*	7	4.6*
CCN1C(=O)C(O)(CC(=O)/C=C/C=C/c2ccccc2)c2ccccc21 (centres undefined)	1	-3	-5	5.8*	0	4
CCOC(=O)[C@]12CCCCC/C=C\1N(Cc1ccc(OC)cc1)C(=O)[C@H]2CC(=O)N1CCCC1	2	.	.	.	7	.
O=C(OC12CCCN(C1)/C(=C/c1ccc(Cl)cc1)C2)c1cccc(F)c1 (centres undefined)	-1	.	.	.	-11	.
Clc1cc(Br)ccc1OCCN1CCOCC1	-4	-1	-9	-1	3	.
COc1ccc(/C=N/NC(=O)c2cc3c(OC)ccc(OC)c3[nH]2)cc1O	15	-5	-5	6.6*	-29	5.8*
O=C(COCc1ccncc1)N1CCN(c2ccc(F)cc2Cl)CC1	-1	.	.	.	0	.
Cc1cccc(C)c1NC(=O)Cn1c(=O)c2cccn2c2ccccc21	6	7	-2	0	0	.
CC(/C=C/c1ccccc1)=N\NC(N)=S	5	-3	-5	6.0*	17	4

Source: PubChem BioAssay
